Broadly, the inhibition is the change of the read-out against control, counted positive when it falls.

For experiment [1], the target named is Serine/threonine-protein kinase MARK2 (Homo sapiens) (UniProt Q7KZI7). The following applies: at 1 µM.
Experiment [2] deals with PAS domain-containing serine/threonine-protein kinase (Homo sapiens) (UniProt Q96RG2). The note with it: at 0.1 µM.
For experiment [3] the target is unchanged. The note with it: at 1 µM.
Experiment [4] deals with Phosphorylase b kinase gamma catalytic chain, skeletal muscle/heart isoform (Homo sapiens) (UniProt Q16816). The following applies: at 0.1 µM.
The target is the same in experiment [5]. The following applies: at 1 µM.
Experiment [6] deals with T1, Phosphorylase b kinase gamma catalytic chain, liver/testis isoform (Homo sapiens) (UniProt P15735).
T1 sequence (whole entry): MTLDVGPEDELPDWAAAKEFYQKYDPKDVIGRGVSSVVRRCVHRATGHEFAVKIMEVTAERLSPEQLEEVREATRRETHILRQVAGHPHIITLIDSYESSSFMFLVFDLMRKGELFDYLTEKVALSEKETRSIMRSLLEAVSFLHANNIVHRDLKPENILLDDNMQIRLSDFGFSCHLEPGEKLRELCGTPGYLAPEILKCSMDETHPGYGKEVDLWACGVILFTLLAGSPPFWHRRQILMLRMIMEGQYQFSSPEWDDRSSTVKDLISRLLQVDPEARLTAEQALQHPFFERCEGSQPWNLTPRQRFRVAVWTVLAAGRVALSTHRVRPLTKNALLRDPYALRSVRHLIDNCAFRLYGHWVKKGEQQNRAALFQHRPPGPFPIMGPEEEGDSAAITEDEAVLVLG
The following applies: at 0.1 µM.

Experiment [7] addresses T1, Phosphorylase b kinase gamma catalytic chain, liver/testis isoform (Homo sapiens). The following applies: at 1 µM.
Experiment [8] addresses Serine/threonine-protein kinase pim-1 (Homo sapiens) (UniProt P11309). The following applies: at 0.1 µM.
Experiment [9] shares this target. The note with it: at 1 µM.
Experiment [10] has as its target Serine/threonine-protein kinase pim-2 (Homo sapiens) (UniProt Q9P1W9). The note with it: at 0.1 µM.
The target is the same in experiment [11]. The note with it: at 1 µM.
Experiment [12] has as its target Serine/threonine-protein kinase pim-3 (Homo sapiens) (UniProt Q86V86). The note with it: at 0.1 µM.
The target is the same in experiment [13]. The note with it: at 1 µM.
Experiment [14] concerns the target T2, MAP kinase-activated protein kinase 5 (Homo sapiens) (UniProt Q8IW41).
T2 sequence (whole entry): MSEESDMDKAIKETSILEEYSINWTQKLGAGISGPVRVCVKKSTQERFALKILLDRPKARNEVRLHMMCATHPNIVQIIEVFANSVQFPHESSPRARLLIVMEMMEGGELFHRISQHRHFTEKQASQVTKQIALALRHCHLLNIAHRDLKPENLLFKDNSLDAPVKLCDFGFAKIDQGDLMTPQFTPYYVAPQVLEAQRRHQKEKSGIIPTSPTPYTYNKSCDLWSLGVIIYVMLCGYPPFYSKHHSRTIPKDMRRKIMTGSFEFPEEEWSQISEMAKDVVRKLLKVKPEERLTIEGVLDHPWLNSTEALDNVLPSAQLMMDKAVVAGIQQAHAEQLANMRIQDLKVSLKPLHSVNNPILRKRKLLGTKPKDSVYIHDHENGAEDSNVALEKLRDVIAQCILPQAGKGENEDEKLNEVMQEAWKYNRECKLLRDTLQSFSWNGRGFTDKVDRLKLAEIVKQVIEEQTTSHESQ
The following applies: at 0.1 µM.

Experiment [15] deals with T2, MAP kinase-activated protein kinase 5 (Homo sapiens). The note with it: at 1 µM.
Experiment [16] concerns the target Serine/threonine-protein kinase SIK1 (Homo sapiens) (UniProt P57059). The following applies: at 0.1 µM.
For experiment [17] the target is unchanged. The following applies: at 1 µM.
For experiment [18], the target named is Serine/threonine-protein kinase SIK2 (Homo sapiens) (UniProt Q9H0K1). The note with it: at 0.1 µM.
Experiment [19] has the same target. The note with it: at 1 µM.
In experiment [20] the target is T3, Serine/threonine-protein kinase TBK1 (Homo sapiens) (UniProt Q9UHD2).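 Further: values are the mean TBK1 inhibition, taken from the GSK PKIS screening data.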
T3 sequence (whole entry): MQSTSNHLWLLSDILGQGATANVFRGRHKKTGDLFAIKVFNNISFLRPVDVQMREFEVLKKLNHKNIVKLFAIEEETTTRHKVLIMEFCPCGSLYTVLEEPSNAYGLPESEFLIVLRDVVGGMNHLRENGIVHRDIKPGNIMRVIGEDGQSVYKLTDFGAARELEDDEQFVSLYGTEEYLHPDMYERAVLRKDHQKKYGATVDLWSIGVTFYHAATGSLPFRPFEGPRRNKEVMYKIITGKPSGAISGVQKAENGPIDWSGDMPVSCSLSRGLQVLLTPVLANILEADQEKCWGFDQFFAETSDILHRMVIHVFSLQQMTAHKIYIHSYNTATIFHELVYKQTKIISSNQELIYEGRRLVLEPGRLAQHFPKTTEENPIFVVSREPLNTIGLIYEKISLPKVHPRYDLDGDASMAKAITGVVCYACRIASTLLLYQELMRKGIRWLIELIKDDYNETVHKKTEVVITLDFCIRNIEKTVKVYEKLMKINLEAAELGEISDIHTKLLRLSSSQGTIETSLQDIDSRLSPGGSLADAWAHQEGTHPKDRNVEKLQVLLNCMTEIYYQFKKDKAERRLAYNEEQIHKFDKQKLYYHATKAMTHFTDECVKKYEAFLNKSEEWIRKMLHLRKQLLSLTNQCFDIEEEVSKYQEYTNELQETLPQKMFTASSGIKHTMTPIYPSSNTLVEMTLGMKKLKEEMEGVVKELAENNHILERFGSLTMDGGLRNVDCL
The note with it: at 0.1 µM.

Each structure is given as a SMILES string.

Chain of Serine/threonine-protein kinase pim-1 (Homo sapiens) (P11309 whole entry, looked up): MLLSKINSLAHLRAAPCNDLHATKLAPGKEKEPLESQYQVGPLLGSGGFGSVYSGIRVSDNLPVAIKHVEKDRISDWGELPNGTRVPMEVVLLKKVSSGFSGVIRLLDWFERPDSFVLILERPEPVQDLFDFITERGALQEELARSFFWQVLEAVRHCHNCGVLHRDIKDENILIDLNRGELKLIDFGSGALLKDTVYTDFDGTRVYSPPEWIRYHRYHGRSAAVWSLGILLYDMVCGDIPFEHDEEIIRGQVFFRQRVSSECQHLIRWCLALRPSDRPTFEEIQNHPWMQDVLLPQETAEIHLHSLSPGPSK
Chain of Phosphorylase b kinase gamma catalytic chain, skeletal muscle/heart isoform (Homo sapiens) (Q16816 whole entry, looked up, canonical isoform): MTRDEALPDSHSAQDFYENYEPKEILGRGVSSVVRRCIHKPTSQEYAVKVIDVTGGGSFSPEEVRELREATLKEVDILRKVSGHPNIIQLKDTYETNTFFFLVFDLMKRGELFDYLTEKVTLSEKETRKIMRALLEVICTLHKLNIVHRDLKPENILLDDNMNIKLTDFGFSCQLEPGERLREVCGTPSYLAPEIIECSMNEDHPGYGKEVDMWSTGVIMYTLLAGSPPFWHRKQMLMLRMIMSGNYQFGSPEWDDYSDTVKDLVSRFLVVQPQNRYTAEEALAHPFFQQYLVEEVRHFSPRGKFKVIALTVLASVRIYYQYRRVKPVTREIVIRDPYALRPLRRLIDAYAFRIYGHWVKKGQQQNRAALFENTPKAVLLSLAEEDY
Chain of PAS domain-containing serine/threonine-protein kinase (Homo sapiens) (Q96RG2 whole entry, the tested form may be a part): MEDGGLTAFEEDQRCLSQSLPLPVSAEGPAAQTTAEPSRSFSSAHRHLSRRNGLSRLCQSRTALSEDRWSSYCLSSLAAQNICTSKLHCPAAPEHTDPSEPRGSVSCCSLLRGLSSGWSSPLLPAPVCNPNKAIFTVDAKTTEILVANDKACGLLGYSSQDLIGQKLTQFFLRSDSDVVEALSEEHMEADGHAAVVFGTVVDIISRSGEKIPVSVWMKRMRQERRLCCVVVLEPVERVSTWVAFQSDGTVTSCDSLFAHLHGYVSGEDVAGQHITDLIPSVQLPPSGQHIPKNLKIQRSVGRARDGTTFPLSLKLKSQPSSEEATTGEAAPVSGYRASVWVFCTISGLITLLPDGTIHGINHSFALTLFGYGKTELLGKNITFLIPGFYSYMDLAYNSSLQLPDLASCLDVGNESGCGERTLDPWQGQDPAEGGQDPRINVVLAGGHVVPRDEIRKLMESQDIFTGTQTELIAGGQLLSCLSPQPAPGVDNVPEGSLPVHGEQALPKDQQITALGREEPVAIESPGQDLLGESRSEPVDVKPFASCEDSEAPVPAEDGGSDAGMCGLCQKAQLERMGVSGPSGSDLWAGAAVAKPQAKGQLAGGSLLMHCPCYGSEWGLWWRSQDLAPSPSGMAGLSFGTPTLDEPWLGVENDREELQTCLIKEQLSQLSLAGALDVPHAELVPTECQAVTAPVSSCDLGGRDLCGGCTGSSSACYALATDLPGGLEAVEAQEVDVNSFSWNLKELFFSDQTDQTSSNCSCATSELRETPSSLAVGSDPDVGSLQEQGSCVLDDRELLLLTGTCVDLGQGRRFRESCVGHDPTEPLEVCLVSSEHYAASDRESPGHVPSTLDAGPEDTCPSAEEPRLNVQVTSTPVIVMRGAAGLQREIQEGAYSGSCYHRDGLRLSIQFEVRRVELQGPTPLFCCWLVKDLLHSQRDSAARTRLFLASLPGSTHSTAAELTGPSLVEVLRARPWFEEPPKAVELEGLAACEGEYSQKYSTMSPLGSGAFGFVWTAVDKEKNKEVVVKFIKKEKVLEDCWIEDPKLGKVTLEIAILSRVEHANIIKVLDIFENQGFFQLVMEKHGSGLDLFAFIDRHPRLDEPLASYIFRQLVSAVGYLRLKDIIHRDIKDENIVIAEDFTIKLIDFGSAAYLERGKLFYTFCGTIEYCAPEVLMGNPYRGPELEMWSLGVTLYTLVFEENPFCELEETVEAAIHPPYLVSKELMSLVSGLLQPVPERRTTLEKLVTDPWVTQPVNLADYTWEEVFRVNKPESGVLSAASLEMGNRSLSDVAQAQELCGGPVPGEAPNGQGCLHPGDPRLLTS
Chain of Serine/threonine-protein kinase pim-2 (Homo sapiens) (Q9P1W9 whole entry, looked up): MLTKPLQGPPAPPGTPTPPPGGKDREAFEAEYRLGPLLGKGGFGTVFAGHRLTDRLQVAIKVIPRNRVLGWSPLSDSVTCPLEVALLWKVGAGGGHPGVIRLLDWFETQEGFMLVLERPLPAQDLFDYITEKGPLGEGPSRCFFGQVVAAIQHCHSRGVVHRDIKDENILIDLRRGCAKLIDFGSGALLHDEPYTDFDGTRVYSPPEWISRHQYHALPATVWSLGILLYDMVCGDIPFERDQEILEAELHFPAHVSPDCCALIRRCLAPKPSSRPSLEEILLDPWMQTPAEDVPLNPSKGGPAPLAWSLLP
Chain of Serine/threonine-protein kinase SIK2 (Homo sapiens) (Q9H0K1 whole entry, looked up): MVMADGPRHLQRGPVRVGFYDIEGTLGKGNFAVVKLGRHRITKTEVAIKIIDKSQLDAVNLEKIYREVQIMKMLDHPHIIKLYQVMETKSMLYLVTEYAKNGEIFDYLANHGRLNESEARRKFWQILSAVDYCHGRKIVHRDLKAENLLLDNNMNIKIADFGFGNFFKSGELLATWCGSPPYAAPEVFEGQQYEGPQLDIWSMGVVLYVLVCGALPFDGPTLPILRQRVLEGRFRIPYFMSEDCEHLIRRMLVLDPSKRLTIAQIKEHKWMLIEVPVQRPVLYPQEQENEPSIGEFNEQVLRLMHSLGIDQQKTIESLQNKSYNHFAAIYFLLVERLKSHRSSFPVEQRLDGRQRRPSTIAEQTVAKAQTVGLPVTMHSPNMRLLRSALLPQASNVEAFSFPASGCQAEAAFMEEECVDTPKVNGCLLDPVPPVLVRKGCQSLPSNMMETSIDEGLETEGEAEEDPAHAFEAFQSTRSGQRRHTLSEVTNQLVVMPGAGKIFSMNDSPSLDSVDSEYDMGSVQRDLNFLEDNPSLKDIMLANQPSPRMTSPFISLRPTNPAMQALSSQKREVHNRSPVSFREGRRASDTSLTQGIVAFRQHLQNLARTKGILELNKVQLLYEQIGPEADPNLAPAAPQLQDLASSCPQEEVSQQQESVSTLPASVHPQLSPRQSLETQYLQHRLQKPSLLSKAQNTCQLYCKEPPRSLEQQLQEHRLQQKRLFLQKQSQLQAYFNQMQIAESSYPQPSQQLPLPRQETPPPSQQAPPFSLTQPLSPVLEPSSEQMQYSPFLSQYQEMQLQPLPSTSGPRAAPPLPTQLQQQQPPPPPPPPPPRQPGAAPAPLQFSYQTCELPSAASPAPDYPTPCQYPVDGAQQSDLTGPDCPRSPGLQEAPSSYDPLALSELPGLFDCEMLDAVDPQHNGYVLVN
Chain of Serine/threonine-protein kinase MARK2 (Homo sapiens) (Q7KZI7 whole entry, the tested form may be a part): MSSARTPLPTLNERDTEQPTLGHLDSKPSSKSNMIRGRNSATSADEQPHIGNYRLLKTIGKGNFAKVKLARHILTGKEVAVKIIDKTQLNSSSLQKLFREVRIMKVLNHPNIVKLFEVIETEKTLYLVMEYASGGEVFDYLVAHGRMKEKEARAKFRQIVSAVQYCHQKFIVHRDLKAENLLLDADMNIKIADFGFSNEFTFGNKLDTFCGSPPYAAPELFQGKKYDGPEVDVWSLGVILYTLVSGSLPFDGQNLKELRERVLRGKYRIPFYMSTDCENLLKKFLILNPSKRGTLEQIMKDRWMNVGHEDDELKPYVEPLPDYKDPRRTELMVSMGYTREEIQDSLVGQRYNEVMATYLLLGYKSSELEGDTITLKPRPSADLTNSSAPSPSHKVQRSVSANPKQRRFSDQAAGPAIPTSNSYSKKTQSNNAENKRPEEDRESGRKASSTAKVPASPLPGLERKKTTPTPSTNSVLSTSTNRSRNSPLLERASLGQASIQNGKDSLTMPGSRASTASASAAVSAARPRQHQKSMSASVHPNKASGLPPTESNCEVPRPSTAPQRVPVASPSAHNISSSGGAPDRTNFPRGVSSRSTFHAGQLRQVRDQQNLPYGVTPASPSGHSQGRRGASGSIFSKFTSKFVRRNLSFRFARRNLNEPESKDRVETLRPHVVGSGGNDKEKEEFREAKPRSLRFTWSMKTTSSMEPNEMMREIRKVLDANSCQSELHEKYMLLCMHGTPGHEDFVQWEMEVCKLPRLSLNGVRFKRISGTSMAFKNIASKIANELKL

Turning to `CS(=O)(=O)CCNCc1ccc(-c2ccc3ncnc(Nc4ccc(OCc5ccccc5)c(Cl)c4)c3c2)o1`, the inhibition in [1] is 3.76%; in [2], 0.71%; in [3], 0.11%; in experiment [4] it was 1.63%; in [5] it was 6.13%; in [6], -1.65%. For the same compound, the inhibition in experiment [7] is -2.44%; in [8], 0.36%; in [9], 1.78%; in experiment [10], -0.34%; in experiment [11] it was 0.98%; in experiment [12], 0.47%. The inhibition is 1.74% in [13]; 0.46% in experiment [14]; 0.34% in experiment [15]; 1.53% in [16]; 4.15% in [17]; -3.07% in experiment [18]. For the same compound, the inhibition is -4.01% in experiment [19] and 0.47% in experiment [20].
Take `Fc1cccc(COc2ccc(Nc3ncnc4cc(-c5ccc[nH]5)sc34)cc2Cl)c1`: the inhibition is 2.66% in experiment [1]; -0.58% in experiment [2]; -0.43% in experiment [3]; 3.19% in experiment [4]; 3.62% in [5]; 2.24% in experiment [6]. For the same compound, the inhibition is 2.18% in [7]; -0.5% in [8]; 1.01% in experiment [9]; -3.43% in experiment [10]; -2.72% in [11]; -0.5% in experiment [12]. The inhibition in experiment [13] was 1.49%; in [14], 0.74%; in [15], 0.9%; in [16], 3.04%; in experiment [17], 8.63%; in [18], 3.89%. For the same compound, the inhibition was 7.67% in [19] and 2.35% in experiment [20].
Consider `Nc1ncnc2occ(-c3ccc(NC(=O)Nc4cc(C(F)(F)F)cc(C(F)(F)F)c4)cc3)c12`, for which the inhibition was 0.58% in experiment [1]; 0.36% in experiment [2]; -1.29% in experiment [3]; 1.04% in experiment [4]; 2.55% in [5]; 1.7% in experiment [6]. Also, the inhibition in [7] was -1.63%; in experiment [8], 0.69%; in experiment [9], 0.66%; in experiment [10] it was 0.17%; in experiment [11] it was 0.27%; in experiment [12], -1.29%. In addition, the inhibition is -2.53% in experiment [13]; 0.61% in [14]; 0.59% in [15]; 1.96% in [16]; 2.47% in experiment [17]; 3.48% in [18]. Also, the inhibition in experiment [19] is 4.42%; in experiment [20], -0.65%.
With `CCn1c(-c2nonc2N)nc2ccncc21`, the inhibition in experiment [1] worked out at 1.6%; in [2] it was 0.79%; in experiment [3] it was 0.01%; in experiment [4], 1.54%; in [5], 2.74%; in [6], 2.66%. Also, the inhibition in [7] was -0.15%; in [8], -0.28%; in experiment [9], -0.66%; in experiment [10], 0.35%; in experiment [11], 0.12%; in experiment [12] it was -0.49%. Besides, the inhibition in experiment [13] is -1.56%; in experiment [14] it was 0.36%; in experiment [15], -0.69%; in experiment [16], -0.38%; in experiment [17], 8.47%; in [18], 5.56%. In addition, the inhibition in [19] came out at 3.95%; in [20], 2.23%.
As to `CC1=C(C(=O)Nc2ccc3[nH]ncc3c2)C(c2ccc(F)cc2)NC(=O)N1` (centres undefined), the inhibition in [1] was 3.63%; in experiment [2] it was -0.71%; in experiment [3] it was -0.21%; in experiment [4], 4.98%; in [5], 4.43%; in experiment [6] it was 0.63%. Besides, the inhibition in [7] is 2.08%; in [8], 0.13%; in experiment [9], -0.04%; in experiment [10], -0.16%; in [11], -0.13%; in experiment [12], 0.21%. Further, the inhibition in [13] was -0.69%; in experiment [14] it was 2.17%; in experiment [15], 0.76%; in [16], 0.84%; in [17] it was 3.8%; in experiment [18], 3.04%. The results for the inhibition in experiment [19] and in [20] were 1.13% and 2.82%, respectively.
Regarding `CCCN1CCC(Oc2cc(Nc3nc(Nc4cccc(F)c4C(N)=O)c4cc[nH]c4n3)c(OC)cc2Cl)CC1`, the inhibition in experiment [1] is 1.3%; in experiment [2] it was 0.73%; in experiment [3] it was 1.6%; in experiment [4], 1.4%; in experiment [5], 24.2%; in experiment [6], -0.41%. The inhibition in [7] worked out at 0.31%; in [8], 4.08%; in experiment [9], 25.4%; in experiment [10] it was 0.5%; in [11], 2.68%; in experiment [12], 1.54%. The inhibition in [13] is 10.5%; in [14], -0.3%; in experiment [15] it was -0.07%; in [16] it was -0.37%; in experiment [17] it was 2.28%; in [18], -0.16%. The inhibition is -0.62% in [19] and -0.35% in experiment [20].
Turning to `COc1cc2c(cc1Nc1nc(N3CCc4ccccc43)c3cc[nH]c3n1)N(C(=O)CN(C)C)CC2`, the inhibition is 0.39% in [1]; 1.45% in experiment [2]; -0.16% in experiment [3]; 3.14% in experiment [5]; 3.23% in experiment [6]; 0.08% in experiment [7]. In addition, the inhibition in experiment [8] was 0.66%; in experiment [9] it was -0.15%; in [10], -0.35%; in [11], 0.38%; in experiment [12], -0.4%; in [13] it was -1.08%. Besides, the inhibition in experiment [14] was 0.04%; in experiment [15], -1.65%; in [16] it was 3.24%; in [17], 7.48%; in [18], 2.51%; in experiment [19], -3.15%. Besides, in [20], the inhibition amounted to 0.22%.

The values above are taken from ChEMBL document CHEMBL1961873, “Compounds: GSK PKIS; Assays: Nanosyn kinase panel” (2012).
